Screening results: PubChem, Small Molecule Screening Facility, UW Madison
The full list was thinned out, with hits kept by preference.
RMI FANCM FP = disruptors of RMI1/RMI2 association with MM2 peptide – biochemical, fluorescence polarization, human, primary screen. RMI core complex (RMI1/RMI2) binding to FANCM MM2 peptide, human. AID 1159607, 2016. FP signal (polarization) at 33 µM. 70,000 compounds, 0.58% hits. RMI core complex with F-MM2 peptide; stronger effect = lower value; in the data active = FP signal below about 40
Large screens that a line does not name were inactive; ! = not active in a repeat.

CSc1scc2c1-c1nc(SCC(=O)C(C)(C)C)ncc1CC2	none
CCn1nccc1C(=O)Nc1sc2c(c1-c1nc3ccccc3s1)CCC(C)C2 (centres undefined)	none
COc1cccc2cc(C(=O)Nc3nnc(-c4ccc(SC)cc4)o3)oc12	RMI FANCM FP 32
O=[N+]([O-])c1ccc(S(=O)(=O)c2ccccc2)cc1O	none
Oc1c(Cl)cc(Cl)cc1C=NCC1CCC(CN=Cc2cc(Cl)cc(Cl)c2O)CC1 (centres undefined)	RMI FANCM FP 10
CCNc1nc(SCc2ccc([N+](=O)[O-])cc2)nc2sc3c(c12)CCC(C)C3 (centres undefined)	none
O=C(CCCc1ccccc1)NCCn1ncc2c(=O)n(Cc3cccc(Cl)c3)cnc21	none
CC1=NN(c2ccccc2)C(=O)/C1=C\c1cc(C)n(-c2ccccc2)c1C	none
COc1ccc(NC2=CC(=O)C=CC2=O)cc1	RMI FANCM FP 30
Cc1ccc(Cc2cnc(NC(=O)C3=Cc4ccccc4OC3)s2)cc1	none
O=C1c2cccc(OCc3ccccc3Cl)c2CCN1Cc1ccc(F)cc1	none
Oc1ccc(Cl)cc1C=Nc1cccc(C(F)(F)F)c1	none
CSc1scc2c1C(=O)/C(=C/N(C)C)CC2	RMI FANCM FP 33
COc1ccc(CCC(=O)Nc2ccc3c(c2)CN(C(=O)c2cccs2)CC3)cc1	none
COc1ccc(C(=O)CC2OC(=O)c3ccccc32)cc1 (centres undefined)	none
C=CCn1c(SCC(=O)c2cc(C)n(-c3ccc(C)c(C)c3)c2C)nc2scc(-c3ccc(F)cc3)c2c1=O	none
Cc1cccc(Cn2cnc3c(cnn3CCNC(=O)COc3ccc(Cl)cc3Cl)c2=O)c1	none
Oc1c(Br)cc(Br)cc1C=Nc1cccc(Cl)c1	RMI FANCM FP 20
COc1cccc(OC)c1C(=O)Nc1cc(-n2c(C)nc3ccccc3c2=O)ccc1F	none
COc1ccccc1-c1nc(=S)c(C(C)=O)c(C)[nH]1	none
CCCCOc1ccc(S(=O)(=O)NCCn2ncccc2=O)cc1	none
CCC(=O)c1ccc(OCC(O)CNC2CCCCCC2)cc1 (centres undefined)	none
COC(=O)N1CCc2c(sc(NC(=O)c3ccccc3)c2-c2nc3ccccc3s2)C1	none
O=C(Nc1scc2c(C(=O)O)nn(-c3ccc(C(F)(F)F)cc3)c(=O)c12)c1c(F)cccc1Cl	none
Cc1cc(NC(=O)c2ccc3c(c2)CCCC3)n(C(C)C)n1	none
CCc1cc(Cl)c(OC)c(C(=O)NC[C@@H]2CCCN2CC)c1O	none
O=c1c(N2CCCCC2)c(N2CCOCC2)c1=O	none
O=[N+]([O-])c1ccc(-c2nn(-c3ccccc3)cc2/C=N/n2c(-c3cccs3)n[nH]c2=S)cc1	RMI FANCM FP 12
CC(=O)N1CCc2c(sc(NC(=O)c3c(F)cccc3F)c2-c2nc3ccccc3s2)C1	none
NNC(=O)c1nn(-c2ccccc2)c(=O)c2c(N)scc12	RMI FANCM FP 24
CCOC(=O)Cn1c(-c2cccnc2)nc(-c2ccccc2)c1-c1ccccc1	none
COCCN1CCCc2ccc(NS(=O)(=O)c3ccc(F)cc3F)cc21	RMI FANCM FP 18
Cc1sc(N)c(C(N)=O)c1C	RMI FANCM FP 15
Cc1cc(C)nc(NC(=O)c2c[nH]c3c(C(F)(F)F)cccc3c2=O)n1	none
COc1ccc(Nc2c(Cl)cc(OC)cc2Cl)cc1	none
COc1ccc(-c2c(C#N)c(SCC(=O)c3ccc4c(c3)OCO4)nc3c2C(=O)CC(C)(C)C3)cc1	none
COc1ccc(S(=O)(=O)Nc2ccc3c(c2)CN(C(=O)c2ccccc2)CC3)cc1F	none
O=C(Nc1cccc(C(F)(F)F)c1)OCCSc1ccc([N+](=O)[O-])c2nonc12	RMI FANCM FP 7
CC1(C)COc2cc(NS(=O)(=O)c3ccc(C(C)(C)C)cc3)ccc2NC1=O	none
Oc1c(Cl)cc(Cl)cc1/C=N\NC(=S)Nc1cc(C(F)(F)F)cc(C(F)(F)F)c1	none
Cc1ccc(C2CC(c3cccs3)=NN2C(=O)CSc2nc(=O)n3ccc(C)cc3n2)cc1 (centres undefined)	none
COc1cc2c(cc1OC)CN(C(=O)CSc1nc3sc4c(c3c(=O)n1-c1ccccc1)CCCCC4)CC2	none
O=C(O)c1ccccc1C(=O)N1CCN(C2c3ccccc3-c3ccccc32)CC1	RMI FANCM FP 32
O=C(c1cc2ccccc2oc1=O)N1CCC2(CC1)NC(=O)N(Cc1ccccc1)C2=O	none
Cc1ccc(-c2nc(SCC(=O)N3CCCC3)c3c(=O)n(C)c(=O)n(C)c3n2)cc1	none
N#C/C(=C/c1ncc(C(F)(F)F)cc1Cl)S(=O)(=O)c1ccc(Cl)cc1	none
O=c1ccc(-c2ccncc2)nn1CCCNS(=O)(=O)/C=C/c1ccccc1	none
COC(=O)Nc1ccc2c(c1)NC(=O)C(C)(C)CO2	none
O=S(=O)(Nc1ccc2ncsc2c1)c1ccc2c(c1)OCCO2	none
COCCN1CCCc2ccc(NS(=O)(=O)Cc3cccc(C)c3)cc21	RMI FANCM FP 0
CCCN1CCCc2cc(CCNS(=O)(=O)c3ccc(OC)c(F)c3)ccc21	none
CCCCOc1ccc(C(=O)NCCc2ccc3c(c2)CCCN3C)cc1	none
O=C1c2ccc(O)c(O)c2C(=O)c2c(O)ccc(O)c21	none
O=C(CSc1ccc([N+](=O)[O-])cc1[N+](=O)[O-])Nc1cccc(C(F)(F)F)c1	RMI FANCM FP 14
Cc1ccc(-c2noc(-c3cccn(CC(=O)Nc4ccc(F)cc4F)c3=O)n2)cc1	none
CCCS(=O)(=O)N1CCN=C1SCc1cccc([N+](=O)[O-])c1	none
CC(=O)c1ccc(-c2ccc(F)cc2F)o1	none
CCCN1CCCc2cc(CCNC(=O)Cc3cccc(C)c3)ccc21	none
NS(=O)(=O)c1ccc2nc(NC(=O)Cc3ccc4c(c3)OCO4)sc2c1	none
Cn1c(SCC(=O)Nc2ccc3c(c2)OCO3)nc2cc(-c3ccccc3)sc2c1=O	none
COc1ccc(NS(=O)(=O)c2ccc(Cl)s2)cc1N1CCCCC1=O	none
COc1cc(Br)cc(C=Nc2ccccc2O)c1O	none
O=C(Nc1cnccn1)c1ccc(Cl)c(S(=O)(=O)N2CCOCC2)c1	none
CCOC(=O)c1c(NC(=O)c2ccco2)sc(C)c1-c1ccc(F)cc1	none
Cn1c(C2CCN(S(C)(=O)=O)CC2)nn(CC(=O)Nc2cccc(C(F)(F)F)c2)c1=O	none
CCOC(=O)c1ccc(N)cc1	none
O=C(Nc1ccc(SCC(=O)N2CCN(c3ccccc3)CC2)nn1)c1ccco1	none
Cc1ccc(-c2csc(NC(=O)c3nc4ccccc4s3)n2)cc1	none
Cc1cccc(NC(=O)Nc2nc(C)c(C(=O)NCCc3ccc(S(N)(=O)=O)cc3)s2)c1	none
Cc1c(C(=O)Nc2nc3ccc(F)cc3s2)sc2nc(-c3ccccc3)cn12	none
CCCN1CCCc2cc(CCNC(=O)C3CCCCC3)ccc21	none
N#C/C(=C\Nc1ccc(S(=O)(=O)N=C(N)N)cc1)c1nc(-c2ccc([N+](=O)[O-])cc2)cs1	none
O=C(Nc1ccc(S(=O)(=O)Nc2ncccn2)cc1)c1cnc2n(c1=O)CCS2	RMI FANCM FP 20
O=C(NC(=O)c1csc([N+](=O)[O-])c1)NN1CCOCC1	none
O=C(c1ccc(Cl)cc1)N1CCN(CCN=Cc2ccccc2)CC1	none
COc1ccc(-c2cc(=O)n(CC(=O)Nc3ccccn3)cn2)cc1	none
O=C(Nc1csc(-c2ccc(Oc3ccc(-c4nc(NC(=O)c5ccc(S(=O)(=O)N6CCOCC6)cc5)cs4)cc3)cc2)n1)c1ccc(S(=O)(=O)N2CCOCC2)cc1	RMI FANCM FP 9
CN(C)c1ccc(C(=O)N/N=C\c2cc(Cl)cc(Cl)c2O)cc1	none
Cc1cc(=O)oc2cc(O)ccc12	none
OCCN1CCN(c2cc(-c3ccccc3)nc3c(-c4ccc(Cl)cc4)cnn23)CC1	RMI FANCM FP 28
